Assay results from PubChem BioAssay AID1159580 (chemical genetic matrix, 2015).
Several values for one entry are separate records, joined by “and”; a condition that tells them apart may be missing. Identical values can stand only once. The campaign covered roughly 5,500 compounds. About 2,000 (36%) were called active. Not shown: some 18% with an inconclusive outcome. Rule as the data show it: active = normalized growth mostly below about 0.91 (no sharp cut-off); inconclusive = no clear call, values can overlap the other calls; inactive = mostly above about 0.92. Some of the results follow.

Assay: chemical genetic growth profiling, strain panel (AID 1159580);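 also: tested at 20 µM; growth read once vehicle control cultures reached saturation at 30 °C; 1 = growth at the plate median or of vehicle wells; lower values mean less growth of the strain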
Conditions: S. cerevisiae deletion strains, growth OD

Measured: normalized growth

CN1CCC(=C2c3ccccc3CC(=O)c3sccc32)CC1
inactive: locus YAL013W, strain DEP1, hits give low values 1.01 | locus YAL021C, strain ccr4, hits give low values 0.985 | locus YAL026C, strain drs2, hits give low values 0.981 | locus YAL030W, strain snc1, hits give low values 0.975 | locus YAL040C, strain CLN3, hits give low values 0.992 | locus YBL061C, strain skt5, hits give low values 0.981 | locus YBR009C, strain hhf1, hits give low values 1.02 | locus YBR021W, strain FUR4, hits give low values 1.01 | locus YBR023C, strain chs3, hits give low values 0.986 | locus YBR171W, strain sec66, hits give low values 0.964 | locus YBR229C, strain ROT2, hits give low values 0.999 | locus YBR231C, strain swc5, hits give low values 0.964 | locus YBR279W, strain paf1, hits give low values 0.994 | locus YCL011C, strain gbp2, hits give low values 0.989 | locus YCL016C, strain dcc1, hits give low values 1.04 | locus YCL029C, strain bik1, hits give low values 1.02 | locus YCL061C, strain MRC1 (second series), hits give low values 1 | locus YCL069W, strain vba3, hits give low values 0.983 | locus YCR088W, strain abp1, hits give low values 0.973 | locus YDL005C, strain med2, hits give low values 0.991 | locus YDL035C, strain GPR1, hits give low values 1.02 | locus YDL040C, strain nat1, hits give low values 0.984 | locus YDL074C, strain BRE1, hits give low values 1.02 | locus YDL101C, strain DUN1, hits give low values 1.02 | locus YDL134C, strain PPH21, hits give low values 1.01 | locus YDL185W, strain tfp1, hits give low values 1.01 | locus YDL192W, strain arf1, hits give low values 1.01 | locus YDR001C, strain nth1, hits give low values 0.957 | locus YDR069C, strain doa4, hits give low values 0.954 | locus YDR101C, strain arx1, hits give low values 1.01 | locus YDR137W, strain rgp1, hits give low values 0.974 | locus YDR150W, strain NUM1, hits give low values 1 | locus YDR159W, strain sac3, hits give low values 1.03 | locus YDR162C, strain NBP2, hits give low values 1.01 | locus YDR195W, strain ref2 0.895 | locus YDR297W, strain sur2, hits give low values 0.982 | locus YDR318W, strain mcm21, hits give low values 1.02 | locus YDR334W, strain swr1, hits give low values 0.928 | locus YDR335W, strain msn5, hits give low values 0.977 | locus YDR363W, strain ESC2, hits give low values 0.985 | locus YDR388W, hits give low values 1.01 | locus YDR392W, strain spt3, hits give low values 1.04 | locus YDR502C, strain sam2, hits give low values 1.01 | locus YEL003W, strain gim4, hits give low values 0.986 | locus YEL037C, strain rad23, hits give low values 0.99 | locus YEL061C, strain CIN8 (second series), hits give low values 0.966 | locus YEL061C, strain CIN8, hits give low values 1.01 | locus YER002W, strain NOP16, hits give low values 0.993 | locus YER015W, strain faa2, hits give low values 1.01 | locus YER016W, strain bim1, hits give low values 1 | locus YER110C, hits give low values 1.01 | locus YER111C, strain swi4, hits give low values 0.972 | locus YER155C, strain BEM2 (second series), hits give low values 0.927 | locus YER155C, strain BEM2, hits give low values 1 | locus YER167W, strain BCK2, hits give low values 1 | locus YFR010W, strain ubp6, hits give low values 0.958 | locus YGL078C, strain dbp3, hits give low values 1.01 | locus YGL086W, strain mad1, hits give low values 0.994 | locus YGL167C, strain pmr1, hits give low values 0.964 | locus YGL173C, strain kem1, hits give low values 0.984 | locus YGL227W, strain vid30, hits give low values 0.984 | locus YGL240W, strain doc1, hits give low values 0.957 | locus YGL248W, strain PDE1, hits give low values 1.01 | locus YGL253W, strain hxk2, hits give low values 1 | locus YGR078C, strain PAC10, hits give low values 1.01 | locus YGR135W, strain pre9, hits give low values 1 | locus YGR229C, strain SMI1, hits give low values 0.999 and 0.99 | locus YGR252W, strain gcn5, hits give low values 0.962 | locus YHR013C, strain ard1, hits give low values 0.971 | locus YHR027C, strain rpn1, hits give low values 0.992 | locus YHR030C, strain SLT2, hits give low values 1.01 and 1.04 | locus YHR079C, strain IRE1 (second series), hits give low values 1.02 | locus YHR079C, strain IRE1, hits give low values 1.03 | locus YHR094C, strain hxt1, hits give low values 1.01 | locus YHR129C, strain ARP1, hits give low values 1 | locus YHR142W, strain chs7, hits give low values 0.99 | locus YHR200W, strain rpn10, hits give low values 1.02 | locus YIL066C, strain RNR3, hits give low values 1.01 | locus YIL073C, strain SPO22, hits give low values 1.06 | locus YIL125W, strain kgd1, hits give low values 0.998 | locus YIR030C, strain dcg1, hits give low values 1.01 | locus YJL092W, strain hpr5, hits give low values 0.977 | locus YJL095W, strain BCK1 (second series), hits give low values 0.973 | locus YJL095W, strain BCK1, hits give low values 1.02 | locus YJL115W, strain asf1, hits give low values 0.953 | locus YJL129C, strain trk1, hits give low values 0.969 | locus YJL134W, strain LCB3, hits give low values 1.01 | locus YJL154C, strain vps35, hits give low values 0.968 | locus YJL164C, strain tpk1, hits give low values 1.02 | locus YJL166W, strain qcr8, hits give low values 0.95 | locus YJL168C, strain set2, hits give low values 1.01 | locus YJL187C, strain SWE1 (second series), hits give low values 1.02 | locus YJR043C, strain POL32, hits give low values 1.02 | locus YJR066W, strain TOR1, hits give low values 0.989 | locus YJR075W, strain HOC1, hits give low values 1.01
